According to PubChem BioAssay (Tox21):
Records with an inconclusive call do not appear. The source made the active and inactive calls. Unless noted, the call rests on the fitted dose curve; in most records, active means well fitted curve in the direction sought with a large enough effect in the repeat runs; inconclusive means weak or mixed curves; inactive means no such curve, though single readings can be large; an effect the other way counts as inactive or inconclusive.

Key:
[1] = qHTS assay to identify small molecule agonists of the peroxisome proliferator-activated receptor delta (PPARd) signaling pathway - cell viability counter screen (AID 743211); further: on the % scale 0 is the no-effect control and ±100 the full control effect; nearly all actives have a fitted effect of over 55% in size
Method in brief: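 Read-out: CellTiter-Glo luminescence, 30 min RT, measured in the same wells as the beta-lactamase reporter. Cells: GeneBLAzer PPAR delta UAS-bla HEK293H, 3000 cells/well, compound exposure 17 h at 37C.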

[2] = target: Peroxisome proliferator-activated receptor delta (Homo sapiens) (UniProt Q03181); assay: qHTS assay to identify small molecule agonists of the peroxisome proliferator-activated receptor delta (PPARd) signaling pathway (AID 743212; calls by dose curve; further: on the % scale 0 is the no-effect control and ±100 the full control effect)
Method in brief: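 A PPARd-bla HEK293H line with beta-lactamase under an Upstream Activator Sequence is treated with compounds at 37 C. Substrate loading for 2 h at room temperature precedes the fluorescence measurement.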

[3] = qHTS assay to identify small molecule antagonists of the peroxisome proliferator-activated receptor delta (PPARd) signaling pathway - cell viability counter screen (AID 743213); further: on the % scale 0 is the no-effect control and ±100 the full control effect; nearly all actives have a fitted effect of over 50% in size
Method in brief: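 HEK293H PPARd UAS-bla cells, 5 h pre-incubation, compound + L165041 300 nM final, 17 h 37 C; B/G FRET substrate 2 h RT; then CellTiter-Glo 30 min RT, luminescence.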

[4] = qHTS assay to identify small molecule agonists of the farnesoid-X-receptor (FXR) signaling pathway - cell viability counter screen (AID 743218); further: on the % scale 0 is the no-effect control and ±100 the full control effect; nearly all actives have a fitted effect of over 45% in size
Method in brief: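 Parallel cytotoxicity test: compound-treated (16 h, 37 C) HEK 293T FXR-bla reporter cells were lysed with CellTiter-Glo and luminescence recorded.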

[5] = qHTS assay to identify small molecule antagonists of the farnesoid-X-receptor (FXR) signaling pathway - cell viability counter screen (AID 743221; active means well fitted cell-killing curve with a large enough effect in the repeat runs, not every such curve was filed as active; further: on the % scale 0 is the no-effect control and ±100 the full control effect; nearly all actives have a fitted effect of over 50% in size)
Method in brief: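 HEK 293T FXR-bla cells, 5 h pre-incubation; compound + CDCA 50 uM final, 16 h, 37 C; beta-lactamase FRET read first, then CellTiter-Glo luminescence, 30 min RT.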

[6] = target: Vitamin D3 receptor (Homo sapiens) (UniProt P11473); assay: qHTS assay to identify small molecule agonists of the vitamin D receptor (VDR) signaling pathway (AID 743222; calls by dose curve; further: on the % scale 0 is the no-effect control and ±100 the full control effect)
Method in brief: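 In VDR-bla cells, compound-induced beta-lactamase expression is quantified by FRET substrate fluorescence. Treatment lasts 16 h at 37C; substrate develops 2 h at room temperature.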

[7] = qHTS assay to identify small molecule agonists of the vitamin D receptor (VDR) signaling pathway - cell viability counter screen (AID 743224); further: series mostly up to about 63 µM; on the % scale 0 is the no-effect control and ±100 the full control effect; nearly all actives have a fitted effect of over 50% in size
Method in brief: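 Plated VDR-bla cells (4 h, 37C) received compound, incubated 16 h, then LiveBLAzer substrate 2 h RT; CellTiter-Glo added afterwards, luminescence read at 30 min.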

[8] = qHTS assay to identify small molecule agonists of the NFkB signaling pathway (AID 1159509; active means well fitted curve in the direction sought with a large enough effect in the signal ratio in the repeat runs, not every such curve was filed as active; the % refers to the signal ratio; further: series mostly up to about 61 µM; on the % scale 0 is the no-effect control and ±100 the full control effect)
Method in brief: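 ME-180 NFkB-bla, 2,000 cells/well, overnight plating; cpd pinned in DMSO, 5 h 37 C; B/G FRET substrate 1.5 h RT; ex 405, em 460/530 nm.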

[9] = qHTS assay to identify small molecule agonists of the NFkB signaling pathway - cell viability counter screen (AID 1159515; calls by dose curve; further: series mostly up to about 61 µM; on the % scale 0 is the no-effect control and ±100 the full control effect; nearly all actives have a fitted effect of over 55% in size)
Method in brief: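 Using the same wells as the NFkB reporter read, ME-180 NFkB-bla cells given compounds for 5 hr were assessed for viability via CellTiter-Glo, with luminescence taken after a 30 min room-temperature incubation.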

[10] = qHTS assay to identify small molecule agonists of the endoplasmic reticulum stress response signaling pathway (AID 1159516; active means well fitted activation curve with a large enough effect in the signal ratio in the repeat runs, not every such curve was filed as active; the % refers to the signal ratio; further: on the % scale 0 is the no-effect control and ±100 the full control effect)
Method in brief: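 An ESRE-bla HeLa cell assay: compounds were pin-transferred from DMSO onto overnight-plated cells and left 5 hr at 37 C. Substrate was then loaded for 2 hr at room temperature before reading fluorescence at 460 nm and 530 nm.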

[11] = qHTS assay to identify small molecule agonists of the endoplasmic reticulum stress response signaling pathway - cell viability counter screen (AID 1159517; calls by dose curve;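 further: HeLa cells carrying an ER stress response element beta-lactamase reporter; series mostly up to about 61 µM; on the % scale 0 is the no-effect control and ±100 the full control effect; nearly all actives have a fitted effect of over 50% in size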)
Method in brief: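 CellTiter-Glo was added to wells already read for beta-lactamase FRET, and luminescence was recorded 30 min later. Cells: ESRE-bla HeLa, 1,500 per well, compound exposure 5 hr at 37 C.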

[12] = qHTS assay to identify small molecule antagonists of the retinoid-related orphan receptor gamma (ROR-gamma) signaling pathway - cell viability counter screen (AID 1159520)
Method in brief: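 Tet-on ROR gamma CHO cells (1,000/well) were plated 4 hr, given compounds in DMSO for 2 hr at 37 C, then induced with 1 uM final doxycycline for 16 hr. Viability was read as ATP by CellTiter-Glo luminescence after 30 min.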

[13] = target: Nuclear receptor ROR-gamma (Homo sapiens) (UniProt P51449); assay: qHTS assay to identify small molecule antagonists of the retinoid-related orphan receptor gamma (ROR-gamma) signaling pathway (AID 1159521)
Method in brief: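 Luminescence readout (ONE-Glo, 30 min RT) after 16 h doxycycline induction; loss of signal scored as antagonism. CHO cells with TET-inducible RORγ and RORE-LUC reporter; compounds added 2 h before 1 uM final doxycycline.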

[14] = qHTS assay to identify small molecule agonists of the AP-1 signaling pathway - cell viability counter screen (AID 1159525; calls by dose curve; further: nearly all actives have a fitted effect of over 55% in size)
Method in brief: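 ME-180 AP-1-bla, 2500 cells/well, Opti-MEM + 0.5% dialyzed FBS; overnight 37 °C; cpd 15-pt titration, 5 h 37 °C; CellTiter-Glo 30 min RT; luminescence read; normalised to TOAB and DMSO controls.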

[15] = qHTS assay to identify small molecule agonists of the AP-1 signaling pathway (AID 1159526; calls by dose curve; further: on the % scale 0 is the no-effect control and ±100 the full control effect)
[16] = target: Peroxisome proliferator-activated receptor delta (Homo sapiens) (UniProt Q03181); assay: qHTS assay to identify small molecule antagonists of the peroxisome proliferator-activated receptor delta (PPARd) signaling pathway (AID 743215; active means well fitted inhibition curve with a large enough effect in the signal ratio in the repeat runs, not every such curve was filed as active; the % refers to the signal ratio)
Method in brief: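 HEK293H UAS-bla, PPARd; agonist L165041 300 nM final with cpd in DMSO; 37 C 17 h; FRET substrate, RT 2 h; fluorescence intensity.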

[17] = target: Bile acid receptor (Homo sapiens) (UniProt Q96RI1); assay: qHTS assay to identify small molecule antagonists of the farnesoid-X-receptor (FXR) signaling pathway (AID 743217; active means well fitted inhibition curve with a large enough effect in the signal ratio in the repeat runs, not every such curve was filed as active; the % refers to the signal ratio; further: on the % scale 0 is the no-effect control and ±100 the full control effect)
Method in brief: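 GeneBLAzer FXR-UAS-bla HEK 293T, CDCA-stimulated (50 uM final). Compound treatment 16 h, 37 °C. Detection: beta-lactamase cleavage of B/G FRET substrate, fluorescence.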

[18] = target: Bile acid receptor (Homo sapiens) (UniProt Q96RI1); assay: qHTS assay to identify small molecule agonists of the farnesoid-X-receptor (FXR) signaling pathway (AID 743220; active means well fitted activation curve with a large enough effect in the signal ratio in the repeat runs, not every such curve was filed as active; the % refers to the signal ratio; further: on the % scale 0 is the no-effect control and ±100 the full control effect)
Method in brief: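 Beta-lactamase reporter under UAS control in GeneBLAzer FXR HEK 293T cells (5000/well) measured with LiveBLAzer FRET substrate after 2 h at room temperature. Compound exposure lasted 16 h at 37C.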

[19] = target: Vitamin D3 receptor (Homo sapiens) (UniProt P11473); assay: qHTS assay to identify small molecule antagonists of the vitamin D receptor (VDR) signaling pathway (AID 743223; active means well fitted inhibition curve with a large enough effect in the signal ratio in the repeat runs, not every such curve was filed as active; the % refers to the signal ratio; further: on the % scale 0 is the no-effect control and ±100 the full control effect)
Method in brief: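 Beta-lactamase reporter read-out: FRET substrate fluorescence after 2 h at room temperature, following 16 h exposure of VDR-bla cells to test compound plus 3 nM (final) 1alpha,25-dihydroxyvitamin D3 agonist at 37C.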

[20] = qHTS assay to identify small molecule antagonists of the vitamin D receptor (VDR) signaling pathway - cell viability counter screen (AID 743225)
Method in brief: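 Viability counter screen run in the same wells as the beta-lactamase reporter assay: HEK 293T VDR-UAS-bla cells, 16 h compound exposure at 37C with 3 nM (final) 1-alpha,25-dihydroxyvitamin D3. CellTiter-Glo luminescence, 30 min, room temperature.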

Chain of Vitamin D3 receptor (Homo sapiens) (P11473 whole entry, looked up): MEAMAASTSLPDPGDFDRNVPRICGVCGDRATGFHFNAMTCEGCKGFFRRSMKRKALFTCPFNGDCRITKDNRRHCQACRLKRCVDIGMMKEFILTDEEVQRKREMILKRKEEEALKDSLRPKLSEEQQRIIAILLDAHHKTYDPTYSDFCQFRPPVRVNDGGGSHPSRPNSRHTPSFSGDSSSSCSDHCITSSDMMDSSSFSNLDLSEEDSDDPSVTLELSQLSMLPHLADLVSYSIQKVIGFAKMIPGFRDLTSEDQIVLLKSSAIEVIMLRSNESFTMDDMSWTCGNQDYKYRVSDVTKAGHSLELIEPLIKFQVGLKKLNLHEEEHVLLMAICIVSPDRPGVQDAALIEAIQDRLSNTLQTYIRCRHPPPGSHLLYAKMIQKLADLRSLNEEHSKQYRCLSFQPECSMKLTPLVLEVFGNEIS
Chain of Peroxisome proliferator-activated receptor delta (Homo sapiens) (Q03181 whole entry, looked up): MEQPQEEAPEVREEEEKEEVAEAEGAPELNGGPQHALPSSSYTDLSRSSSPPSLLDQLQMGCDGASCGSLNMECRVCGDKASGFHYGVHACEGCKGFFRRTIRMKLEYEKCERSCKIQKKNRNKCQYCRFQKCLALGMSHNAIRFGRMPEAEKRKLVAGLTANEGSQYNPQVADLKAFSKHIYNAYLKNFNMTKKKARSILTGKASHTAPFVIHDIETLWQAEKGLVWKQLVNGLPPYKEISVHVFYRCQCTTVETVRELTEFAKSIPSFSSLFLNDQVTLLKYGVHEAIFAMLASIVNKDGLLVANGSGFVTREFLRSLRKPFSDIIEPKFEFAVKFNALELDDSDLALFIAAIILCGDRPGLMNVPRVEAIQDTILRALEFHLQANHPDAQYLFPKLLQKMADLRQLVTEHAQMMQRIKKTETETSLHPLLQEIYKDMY
Chain of Bile acid receptor (Homo sapiens) (Q96RI1 whole entry, looked up): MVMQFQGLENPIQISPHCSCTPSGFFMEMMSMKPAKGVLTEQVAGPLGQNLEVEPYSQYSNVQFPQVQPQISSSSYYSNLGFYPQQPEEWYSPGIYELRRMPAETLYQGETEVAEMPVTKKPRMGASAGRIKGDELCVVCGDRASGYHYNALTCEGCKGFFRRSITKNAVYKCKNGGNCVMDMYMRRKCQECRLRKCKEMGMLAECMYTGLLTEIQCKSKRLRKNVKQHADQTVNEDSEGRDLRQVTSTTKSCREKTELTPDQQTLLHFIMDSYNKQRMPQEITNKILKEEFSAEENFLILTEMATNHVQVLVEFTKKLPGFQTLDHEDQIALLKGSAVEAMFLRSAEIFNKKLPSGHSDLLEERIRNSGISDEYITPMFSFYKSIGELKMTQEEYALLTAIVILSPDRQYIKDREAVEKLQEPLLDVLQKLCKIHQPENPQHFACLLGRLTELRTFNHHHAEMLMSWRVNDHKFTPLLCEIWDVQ

CCC(C(=O)OCCN1CCOC(c2ccccc2)C1C)c1ccccc1 (stereo unspecified)
inactive: outcome [1] | outcome [2] | outcome [3] | outcome [4] | outcome [5] | outcome [6] | outcome [7] | outcome [8] | outcome [9] | outcome [10] | outcome [11] | outcome [12] | outcome [13] | outcome [14] | outcome [15]

O=C(O)[C@H](O)c1ccccc1
inactive: outcome [1] | outcome [2] | outcome [16] | outcome [17] | outcome [4] | outcome [18] | outcome [5] | outcome [6] | outcome [19] | outcome [7] | outcome [20] | outcome [8] | outcome [9] | outcome [10] | outcome [11] | outcome [12] | outcome [13] | outcome [14] | outcome [15]

CCCC(=O)Nc1ccc(OCC(O)CNC(C)C)c(C(C)=O)c1 (stereo unspecified)
inactive: outcome [1] | outcome [2] | outcome [3] | outcome [16] | outcome [4] | outcome [6] | outcome [19] | outcome [7] | outcome [20] | outcome [8] | outcome [9] | outcome [10] | outcome [11] | outcome [12] | outcome [13] | outcome [14] | outcome [15]

CC(S)C(C)S (stereo unspecified)
inactive: outcome [1] | outcome [2] | outcome [3] | outcome [17] | outcome [4] | outcome [18] | outcome [5] | outcome [6] | outcome [7] | outcome [8] | outcome [9] | outcome [10] | outcome [11] | outcome [12] | outcome [13] | outcome [14] | outcome [15]

COC(=O)c1ccccc1C(=O)O
inactive: outcome [1] | outcome [2] | outcome [16] | outcome [4] | outcome [6] | outcome [19] | outcome [8] | outcome [9] | outcome [10] | outcome [11] | outcome [12] | outcome [13] | outcome [14] | outcome [15]

O=C(Cl)c1ccccc1[N+](=O)[O-]
inactive: outcome [1] | outcome [3] | outcome [4] | outcome [5] | outcome [7] | outcome [20] | outcome [8] | outcome [9] | outcome [10] | outcome [11] | outcome [12] | outcome [13] | outcome [14] | outcome [15]

CCCCCC/C=C/C(=O)OC
inactive: outcome [1] | outcome [3] | outcome [4] | outcome [18] | outcome [5] | outcome [6] | outcome [19] | outcome [7] | outcome [20] | outcome [8] | outcome [9] | outcome [10] | outcome [11] | outcome [12] | outcome [13] | outcome [14] | outcome [15]

CCC(=O)CC
inactive: outcome [2] | outcome [3] | outcome [16] | outcome [17] | outcome [4] | outcome [18] | outcome [5] | outcome [6] | outcome [7] | outcome [8] | outcome [9] | outcome [10] | outcome [11] | outcome [12] | outcome [13] | outcome [14] | outcome [15]

O=C1NC(c2ccccc2)(c2ccccc2)C(=O)N1COP(=O)(O)O
inactive: outcome [1] | outcome [3] | outcome [18] | outcome [5] | outcome [6] | outcome [19] | outcome [20] | outcome [8] | outcome [9] | outcome [10] | outcome [11] | outcome [12] | outcome [13] | outcome [14] | outcome [15]

COP(=O)(O)OP(=O)(O)OC
inactive: outcome [1] | outcome [3] | outcome [4] | outcome [5] | outcome [6] | outcome [19] | outcome [7] | outcome [8] | outcome [9] | outcome [10] | outcome [11] | outcome [12] | outcome [13] | outcome [14] | outcome [15]

O=C[O][Al]([O]C=O)[O]C=O
inactive: outcome [2] | outcome [3] | outcome [16] | outcome [17] | outcome [4] | outcome [18] | outcome [5] | outcome [6] | outcome [20] | outcome [8] | outcome [9] | outcome [10] | outcome [11] | outcome [12] | outcome [13] | outcome [14] | outcome [15]

O=C=NCC1CCCC(CN=C=O)C1 (stereo unspecified)
inactive: outcome [1] | outcome [3] | outcome [4] | outcome [6] | outcome [19] | outcome [7] | outcome [20] | outcome [8] | outcome [9] | outcome [10] | outcome [11] | outcome [12] | outcome [13] | outcome [14] | outcome [15]

CCCCOCCOC(=O)COc1ccc(Cl)cc1Cl
inactive: outcome [1] | outcome [3] | outcome [4] | outcome [6] | outcome [7] | outcome [20] | outcome [8] | outcome [9] | outcome [10] | outcome [11] | outcome [12] | outcome [13] | outcome [14] | outcome [15]

N[C@@H](Cc1ccc(O)cc1)C(=O)O
inactive: activity change, negative = cytotoxicity [1] 3.38% [at 13.2 µM] | viability change, negative = cytotoxic [3] 14.5% [at 13.7 µM] | viability change, negative = cytotoxic [4] -2.1% [at 13.2 µM] | activity change, negative = cytotoxicity [5] -1.49% [at 13.2 µM] | activation [6] 10.9% [at 13.4 µM] | activity change, negative = inhibition [19] 1.57% [at 6.95 µM] | viability change, negative = cytotoxic [20] 7.41% [at 6.95 µM] | activation [8] -0.279% [at 6.95 µM] | activity, negative = cytotoxic [9] 9.74% [at 6.95 µM] | activation [10] -0.0263% [at 6.95 µM] | activity change, negative = cytotoxicity [11] 2.71% [at 6.95 µM] | activity, negative = cytotoxicity [12] 1.78% [at 8.39 µM] | activity change, negative = inhibition [13] 1.55% [at 8.39 µM] | viability change, negative = cytotoxic [14] 1.17% [at 6.97 µM] | activation [15] -1.16% [at 6.97 µM]
